Results reported in PubChem BioAssay AID1468 (National Center for Advancing Translational Sciences (NCATS), 2008).
Among all 280,000 compounds or so, about 1,100 (0.39%) were called active. Not shown: some 7% with an inconclusive outcome. What follows is part of a selection rich in actives, with near analogues and random picks from the rest. Unmarked numbers belong to inactive results. Calls follow the shape of the dose curve; as a rule, active = well fitted inhibition curve with a large enough effect; inconclusive = small, poorly fitted or top-dose-only effect, or effect the other way; inactive = flat fitted curve, though single readings scatter.

Molecular target: Microtubule-associated protein tau (Homo sapiens) (UniProt P10636)
Sequence (P10636 561-689 P618L limits assumed): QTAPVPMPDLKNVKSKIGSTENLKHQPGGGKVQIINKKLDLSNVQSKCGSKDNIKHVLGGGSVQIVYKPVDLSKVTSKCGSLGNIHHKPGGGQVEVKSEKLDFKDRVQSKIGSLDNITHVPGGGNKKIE
Assay: qHTS for Inhibitors of Tau Fibril Formation, Fluorescence Polarization; also: nearly all actives have a fitted effect of over 55% in size
Conditions: K18 P301L tau heparin fibrillization, Alexa594 FP, 6 h; series mostly up to 57.7 µM; activity, negative = inhibition: at the top concentration
Excerpt: NIH Molecular Libraries Probe Production Network [MLPCN]
NIH Chemical Genomics Center [NCGC]
Assay Provider: Carlo Ballatore, University of Pennsylvania
The microtubule-associated protein tau is an abundant protein in the axons of neurons that stabilizes microtubules. With its ability to modulate microtubule dynamics, tau contributes directly or indirectly, to key structural and regulatory cellular functions. Particularly important is the influence tau exerts on axonal transport, which allows signaling molecules, trophic factors and other essential cellular constituents to travel along the axons. Under pathological conditions, tau becomes sequestered into insoluble aggregates called neurofibrillary tangles. This phenomenon is believed to have pathological consequences by promoting axonal transport deficits that ultimately lead to synaptic dysfunction and neuronal loss. To identify inhibitors of tau aggregation, a heparin-induced tau fibril formation assay was used that employed a recombinantly expressed fragment of tau, K18 (Q242-E372), bearing a P301L mutation (Gustke et al. 1994; Hong et al. 1998).
Gustke, N., B. Trinczek, et al. (1994). "Domains of tau protein and interactions with microtubules." Biochemistry 33(32): 9511-22.
Hong, M., V. Zhukareva, et al. (1998).
Li, W. and V. M. Lee (2006). "Characterization of two VQIXXK motifs for tau fibrillization in vitro." Biochemistry 45(51): 15692-701.
von Bergen, M., S. Barghorn, et al. (2001). "Mutations of tau protein in frontotemporal dementia promote aggregation of paired helical filaments by enhancing local beta-structure." J Biol Chem 276(51): 48165-74.
NCGC Assay Protocol Summary:
For screening, 2 uL/well human K18 P301L (15 uM unlabeled and 0.24 uM Alexa 594-labeled tau final concentrations) in reagent buffer (100 mM sodium acetate pH 7) was dispensed into black solid 1536-well plates (Grenier) using a solenoid-based dispenser. Following transfer of 23 nL compound or DMSO vehicle by a pin tool, 2 uL/well heparin (20 uM final concentration) in reagent buffer was added and the plate centrifuged 15 s at 1000 RPM. Plates were incubated 6 hr at 37 C and then 1 uL/well ThT (30 uM final concentration) was added. After a 1 hr ambient incubation, the plates were read by an Envision (Perkin Elmer) to monitor Alexa 594 FP (555 nm excitation and 632 nm emission).
Keywords: NIH Roadmap, MLPCN, MLI, MLSMR, NCGC, qHTS, tau, tauopathies, Alzheimer's disease, fibril, neurodegeneration, aggregation
% is scaled to controls: 0 for no effect and ±100 for the full control effect; potency is read from the fitted curve at half-maximal effect.

In the case of `Oc1cc(O)c2c(c1)OC(c1ccc(O)c(O)c1)C(O)C2` (configuration not stated), the Potency is reported as 14.1 µM (active).
`COc1ccc2[nH]cc(/C=C(/C#N)S(=O)(=O)c3ccccc3)c2c1` was tested, and the Potency was 28.2 µM (active).
In the case of `O=C(Nc1ccccc1)Nc1nnc(COc2ccccc2F)s1`, the Potency is reported as 14.1 µM (active).
`CC1=C/C(=N\OS(=O)(=O)c2ccccc2)C=CC1=O` was tested, and the Potency was 12.6 µM (active).
For `CC(C)S(=O)(=O)c1csc(NC(=O)Nc2ccc(Cl)cc2)c1Cl`, the Potency was 31.6 µM (active).
For `CN(C)N=Nc1ccc2nc[nH]c2c1`, the Potency was 8.91 µM (active).
In the case of `O=c1[nH]c2ccccc2n2c(-c3ccccc3)nnc12`, the Potency is reported as 14.1 µM (active).
In the case of `Cn1sc(=O)c2cc(S(=O)(=O)NC3CC3)ccc21`, the Potency is reported as 28.2 µM (active).

Going from `CC(NC(=O)c1cc(Sc2ccc(F)cc2F)nc2ccccc12)c1ccccc1` (configuration not stated) to `COc1ccccc1/C=C/c1nc(C#N)c(NC(C)c2ccccc2)o1` (configuration not stated), the “activity, negative = inhibition” value rises from 2.21% to 9.42%.

Going from `CCCC(=O)Nc1cc(C(=O)NCc2ccc(OC)cc2)ccc1S(=O)(=O)c1ccc(Cl)cc1` to `NS(=O)(=O)c1ccc(CCNC(=O)Nc2ccc(Cl)cc2)cc1`, the “activity, negative = inhibition” value rises from -4.05% to -2.66%.

Going from `COc1ccccc1-c1nnc(SCC(N)=O)o1` to `COCC(=O)Nc1nnc(COc2ccccc2)s1`, the “activity, negative = inhibition” value rises from 1.99% to 8.93%.

Compared with `COc1ccc(NS(=O)(=O)c2ccc(Oc3c(C#N)cccc3C#N)cc2)cc1`, `Cc1ccc(S(=O)(=O)c2ccc(Oc3ccccc3)cc2)cc1` is higher in “activity, negative = inhibition” value: -8.14% for the first, -4.08% for the second.

First: CCN(CC)CC(=O)c1c[nH]c2ccc(OC)cc12
Second: CCOC(=O)c1cnc2[nH]c3ccccc3n2c1=O
The “activity, negative = inhibition” value of the first is higher: 16.4% for the first, 2.71% for the second.

Going from `COc1ccc(C)cc1NC(=O)COCc1cc(-c2cccs2)on1` to `Cc1ccc2cccc(NC(=O)c3ccc(OC(C)C)cc3)c2n1`, the “activity, negative = inhibition” value rises from -3.41% to -0.836%.

First: O=C(NCCOc1ccccc1F)Nc1ccc(Br)cc1
Second: Cn1ccc(NC(=O)Nc2ccc(Cl)cc2)n1
The “activity, negative = inhibition” value of the first is lower: -10.5% for the first, 3.56% for the second.

First: Cc1ccc(N(C)C(=O)C2CCN(S(=O)(=O)c3ccc4c(c3)CCCN4C(=O)C3CCC3)CC2)cc1
Second: CC1CCC(NS(=O)(=O)c2ccc3c(c2)n(C)c(=O)c(=O)n3C)CC1 (configuration not stated)
The “activity, negative = inhibition” value of the first is higher: 3.78% for the first, -2.24% for the second.

Compared with `CC1=C/C(=N\S(=O)(=O)c2ccccc2)C(C(C)C)=CC1=O`, `CC/C(O)=N\S(=O)(=O)c1ccc(N=NN(C)C)cc1` is higher in “activity, negative = inhibition” value: -2.92% for the first, 1.65% for the second.

First: CC(=O)c1ccc(N2CCN(C(=O)c3ccc4nc[nH]c4c3)CC2)cc1
Second: Cc1ccc(-c2nc3ccccc3[nH]c2=O)cc1
The “activity, negative = inhibition” value of the first is higher: 8.33% for the first, -0.895% for the second.

Compared with `CCOc1ccc(-c2nonc2NC(=O)c2oc3ccc(CC)cc3c2C)cc1`, `Cc1cc(C)c2oc(C(=O)Nc3c(C(=O)Nc4ccccc4)oc4ccccc34)cc(=O)c2c1` is higher in “activity, negative = inhibition” value: -19.5% for the first, -9.93% for the second.

Compared with `Cc1nn(C)c2c1c(C(F)(F)F)cc(=O)n2C(C)C(=O)NCc1ccc(Cl)cc1` (configuration not stated), `CSc1ccc(S(=O)(=O)NC2CCCCC2)cc1` is lower in “activity, negative = inhibition” value: 8.26% for the first, -22.1% for the second.
